According to the supplement of paper PMC6555819:

Experiments:
Assay in all cases: PBM binding z-score (relative to random genomic background probes); higher = stronger binding; sequences stand for … in GC…GCGATTGACAGCGTAGAATGAAGG
[1] = system: FXR:RXRa (NR concentration 270 nM, RXRa partner concentration 90 nM)
How it was run: (§1)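 The probes on custom Agilent 4×180K protein-binding microarrays were double-stranded, with 34-nt variable regions bearing direct-repeat seeds, single-nucleotide variants, half-site ablations and random human genomic background sequences. Incubation lasted 1 h with ligand-free nuclear receptor dimers in PBS pH 7.4, 2% milk, 0.02% Triton X-100, 1 mM DTT, 0.2 mg/mL BSA and 0.4 mg/ml salmon testes DNA. Antibodies against each partner (one per run) detected bound dimers, and fluorescence scans were regression-normalized. Binding z-scores take the random background probes as reference.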

[2] = system: LXRa:RXRa (NR concentration 270 nM, RXRa partner concentration 90 nM)
How it was run: as §1

[3] = system: LXRa homodimer (NR concentration 270 nM)
How it was run: as §1

[4] = system: LXRb:RXRa (NR concentration 270 nM, RXRa partner concentration 90 nM)
How it was run: as §1

[5] = system: LXRb homodimer (NR concentration 270 nM)
How it was run: as §1

[6] = system: PPARa:RXRa (NR concentration 270 nM, RXRa partner concentration 90 nM)
How it was run: as §1

[7] = system: PPARg:RXRa (NR concentration 180 nM, RXRa partner concentration 90 nM)
How it was run: as §1

[8] = system: PPARg:RXRa 270nM:90nM, anti-RXR (NR concentration 270 nM, RXRa partner concentration 90 nM)
How it was run: as §1

[9] = system: PPARg:RXRa 30nM:10nM, anti-RXR (NR concentration 30 nM, RXRa partner concentration 10 nM)
How it was run: as §1

[10] = system: PPARg:RXRa 90nM:30nM, anti-RXR (NR concentration 90 nM, RXRa partner concentration 30 nM)
How it was run: as §1

[11] = system: PPARg:RXRa DBDmut IVT, anti-RXR (DBD mutation: RXRa K156A/R161A, NR concentration 270 nM, RXRa partner concentration 90 nM)
How it was run: as §1

[12] = system: PPARg:RXRa IVT, anti-PPARg (NR concentration 270 nM, RXRa partner concentration 90 nM)
How it was run: as §1

[13] = system: PPARg DBDmut:RXRa IVT, anti-PPARg (DBD mutation: PPARg1 K132A/R137A, NR concentration 270 nM, RXRa partner concentration 90 nM)
How it was run: as §1

[14] = system: PPARg DBDmut IVT, anti-PPARg (DBD mutation: PPARg1 K132A/R137A, NR concentration 270 nM)
How it was run: as §1

[15] = system: PPARg homodimer (NR concentration 180 nM)
How it was run: as §1

[16] = system: PXR:RXRa (NR concentration 270 nM, RXRa partner concentration 90 nM)
How it was run: as §1

[17] = system: PXR homodimer (NR concentration 270 nM)
How it was run: as §1

[18] = system: RARa:RXR (NR concentration 270 nM, RXRa partner concentration 90 nM)
How it was run: as §1

[19] = system: RARa homodimer (NR concentration 270 nM)
How it was run: as §1

[20] = system: RARb:RXRa (NR concentration 270 nM, RXRa partner concentration 90 nM)
How it was run: as §1

Sequence	PBM binding z-score [1]	PBM binding z-score [2]	PBM binding z-score [3]	PBM binding z-score [4]	PBM binding z-score [5]	PBM binding z-score [6]	PBM binding z-score [7]	PBM binding z-score [8]	PBM binding z-score [9]	PBM binding z-score [10]	PBM binding z-score [11]	PBM binding z-score [12]	PBM binding z-score [13]	PBM binding z-score [14]	PBM binding z-score [15]	PBM binding z-score [16]	PBM binding z-score [17]	PBM binding z-score [18]	PBM binding z-score [19]	PBM binding z-score [20]
CCAGACAGGCGAGAAGGTAACTCAGCCTCGATTA	-0.951	-0.595	-0.499	-0.97	-1.31	-0.764	-0.0182	-0.949	-0.723	-0.947	-0.678	-0.816	-0.981	-2.1	-0.649	-1.02	-0.455	-0.88	-0.498	-0.619
CGTCCAATGTCAATGCTAGGTCAGTGAAAGCATT	0.511	0.781	0.797	0.644	-0.123	1.01	-0.028	0.117	-0.386	0.0802	0.333	0.858	-0.586	-0.143	0.93	0.655	-0.0465	1.27	-0.0899	2.17
TTACCAAGGTGACGGTCGTTGATCCCTCTGTAGA	1.07	0.963	-0.313	0.464	-0.534	1.5	0.654	1.29	0.738	0.929	2.39	3.64	0.228	-0.126	0.25	0.252	-0.877	0.759	-0.412	1.82
AGAATGAGGTTATTAAGATAAGGGAATTGCGGTC	1.33	1.59	-0.0371	1.08	-0.0386	2.64	1.47	1.65	0.732	0.962	2.05	2.31	1.03	0.188	0.58	0.886	0.278	1.24	0.541	1.23
CATACAGGGTCAGCTATGCCAGAGTAGGGACGGC	4.14	2.68	-0.0915	1.98	0.359	4.21	3.53	2.58	0.968	1.77	0.895	2.38	0.429	0.135	0.969	2.18	-0.0786	3.05	0.191	4.03
TAGCCTCGGTCATGCGGGCCAGTATAGTGTCGGC	0.522	0.28	-0.0554	-0.734	-0.472	-0.0733	-0.325	-0.494	-0.587	-0.372	-0.364	0.336	-0.318	-0.413	-0.406	-0.524	-0.81	-0.296	-0.888	2.36
ATCTCTAGGTAACCAAGTTCGGTGAATGCCGAAC	0.162	0.167	0.0553	0.11	0.555	0.569	0.336	0.74	0.0695	0.909	3.09	2.93	1.06	1.09	0.509	0.501	0.469	0.415	0.268	0.571
AGCTCTAGGTAACCAAGTTCAGTGAATGCCGAAC	-0.0702	0.208	0.46	0.265	-0.228	0.481	0.22	0.513	-0.0768	-0.252	3.96	2.07	-0.276	-0.0149	0.421	1.53	1.74	0.198	-0.119	0.793
CGTCCAAGGTCATAGGAGGTTAGTGAAGACAGAT	7.23	6.11	2.12	4.77	0.715	5.61	4.92	5	2.04	3.54	2.69	3.67	0.657	-0.0801	3	5.46	2.22	4.61	1.31	5.06
CCTGCTAGGTCATGTTCAGCTAATCTACAGTATG	3.33	2.25	0.437	1.65	0.467	2.69	1.36	1.91	0.403	1.16	4.06	2.94	-0.127	0.556	1.51	1.07	-0.338	1.53	-0.173	3.63
ACAGACAAGTGATGAAGGTAACTCAGGCTATCAT	-0.375	-0.259	-0.503	-0.446	-0.469	-0.37	0.531	-0.282	-0.0857	-0.2	-0.565	-0.0204	0.0249	-0.152	-0.0362	-0.39	-0.0518	-0.0214	0.43	-0.307
AATACAGGGTCACTAGGCCAGAGGAGGTACGAAT	5.85	4.93	0.963	3.62	1.31	5.54	8.18	6.63	3.82	5.65	3.99	5.89	1.86	1.11	2.18	2.95	0.559	4.12	0.96	4.17
ACTAGCAGGCCAAGTTTGGGACACTCAAACAAAG	-0.139	-0.665	-0.588	-0.515	-0.807	-0.478	0.0502	-0.814	-0.775	-0.548	0.573	0.235	-0.681	-1.33	-0.893	-0.655	-0.694	-0.143	-0.864	0.366
CCGAGTAGGTGATGGGGCATTCAGGCAACGGTGA	-0.0189	-0.218	-0.529	-0.326	-1.01	1.72	3.51	4.41	2.46	4.61	2.92	3	0.0749	-1.06	0.758	-0.262	-0.379	-0.226	-0.778	0.297
